Common to all, as to conditions: mRNA level, 48 h; actives raise or lower the signal
Read-out in assay [1]: Insulin Like Growth Factor 1 (IGF1), IGF1 (gene 3479)
The experiment in a line: LTEA_HepaRG_IGF1: Life Technologies and Expression Analysis (LTEA) Assay for Insulin Like Growth Factor 1 (IGF1) using HepaRG (AID 2283506). In outline: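 Differentiated human HepaRG cells were dosed for 48 h in serum-free induction medium with 0.5% DMSO, eight half-log concentrations up to 100 uM, in duplicate. IGF1 mRNA was quantified by qRT-PCR normalized to ACTB, GAPDH, POLR2A; bidirectional fitting versus DMSO.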

Read-out in assay [2]: Intercellular Adhesion Molecule 1 (ICAM1), ICAM1 (gene 3383)
Put plainly: LTEA_HepaRG_ICAM1: Life Technologies and Expression Analysis (LTEA) Assay for Intercellular Adhesion Molecule 1 (ICAM1) using HepaRG (AID 2283507). In outline: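 Differentiated HepaRG cells in serum-free induction medium were exposed in duplicate for 48 h to eight half-log concentrations up to 100 uM in 0.5% DMSO. Transcript levels were measured by qRT-PCR normalized to ACTB, GAPDH and POLR2A; bidirectional fits relative to DMSO.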

Read-out in assay [3]: Insulin-like growth factor-binding protein 1 (IGFBP1), IGFBP1 (gene 3484)
The experiment in a line: LTEA_HepaRG_IGFBP1: Life Technologies and Expression Analysis (LTEA) Assay for Insulin-like growth factor-binding protein 1 (IGFBP1) using HepaRG (AID 2283508). In outline:
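Differentiated human HepaRG cells in serum-free induction medium were exposed in duplicate for 48 h to eight concentrations, top 100 uM with half-log dilutions, in 0.5% DMSO. Transcript levels came from qRT-PCR normalised to ACTB, GAPDH and POLR2A, fitted bidirectionally against DMSO.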

Read-out in assay [4]: Interleukin 6 (IL6), IL6 (gene 3569)
The experiment in a line: LTEA_HepaRG_IL6: Life Technologies and Expression Analysis (LTEA) Assay for Interleukin 6 (IL6) using HepaRG (AID 2283509). In outline: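 Differentiated human HepaRG cells, plated 48 h then switched to serum-free induction medium, were exposed in duplicate for 48 h to eight half-log concentrations up to 100 uM in 0.5% DMSO. IL6 mRNA measured by qRT-PCR, normalized to ACTB/GAPDH/POLR2A.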

Read-out in assay [5]: Interleukin 6 Receptor (IL6R), IL6R (gene 3570)
The experiment in a line: LTEA_HepaRG_IL6R: Life Technologies and Expression Analysis (LTEA) Assay for Interleukin 6 Receptor (IL6R) using HepaRG (AID 2283510).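 On AC50: TaqMan qRT-PCR signal normalized to ACTB GAPDH and POLR2A housekeeping genes.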 An outline of the steps:
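Differentiated human HepaRG cells, plated 48 h then switched to serum-free induction medium, were dosed in duplicate for 48 h at eight half-log concentrations up to 100 uM in 0.5% DMSO. IL6R mRNA quantified by qRT-PCR, normalized to ACTB/GAPDH/POLR2A; bidirectional fit versus DMSO.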

Read-out in assay [6]: Keratin 19 (KRT19), KRT19 (gene 3880)
The experiment in a line: LTEA_HepaRG_KRT19: Life Technologies and Expression Analysis (LTEA) Assay for Keratin 19 (KRT19) using HepaRG (AID 2283512). An outline of the steps: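 Differentiated human HepaRG cells, plated 48 h, were exposed in duplicate for 48 h in serum-free induction medium to eight half-log concentrations up to 100 uM in 0.5% DMSO. KRT19 mRNA was quantified by qRT-PCR, normalized to ACTB, GAPDH and POLR2A, and fitted bidirectionally versus DMSO.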

Read-out in assay [7]: JUN Transcription Factor, JUN (gene 3725)
The experiment in a line: LTEA_HepaRG_JUN: Life Technologies and Expression Analysis (LTEA) Assay for JUN Transcription Factor using HepaRG (AID 2283513). An outline of the steps: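 Differentiated HepaRG cells were exposed to chemicals for 48 h in serum-free induction medium, 8 concentrations from 100 uM in half-log steps, 0.5% DMSO vehicle, in duplicate. JUN mRNA was quantified by TaqMan qRT-PCR, normalized to ACTB, GAPDH, POLR2A.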

Read-out in assay [8]: Lipase C (LIPC), LIPC (gene 3990)
Put plainly: LTEA_HepaRG_LIPC: Life Technologies and Expression Analysis (LTEA) Assay for Lipase C (LIPC) using HepaRG (AID 2283514). In outline: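 Differentiated human HepaRG cells in serum-free induction medium were exposed in duplicate for 48 h to eight concentrations (top 100 uM, half-log steps, 0.5% DMSO). LIPC mRNA was quantified by TaqMan qRT-PCR, normalized to ACTB, GAPDH and POLR2A, with bidirectional fitting versus DMSO.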

Read-out in assay [9]: Lipoprotein lipase (LPL), LPL (gene 4023)
Put plainly: LTEA_HepaRG_LPL: Life Technologies and Expression Analysis (LTEA) Assay for Lipoprotein lipase (LPL) using HepaRG (AID 2283515). An outline of the steps: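 Differentiated human HepaRG cells in serum-free induction medium were exposed in duplicate for 48 h to eight half-log concentrations (top 100 uM) in 0.5% DMSO. LPL mRNA was quantified by TaqMan qRT-PCR, normalized to ACTB, GAPDH and POLR2A.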

Read-out in assay [10]: MicroRNA 122 (MIR122), gene 406906
Put plainly: LTEA_HepaRG_MIR122: Life Technologies and Expression Analysis (LTEA) Assay for MicroRNA 122 (MIR122) using HepaRG (AID 2283516). Further: the transcript read is the microRNA miR-122. In outline:
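Differentiated human HepaRG cells were exposed 48 h in serum-free induction medium to eight half-log concentrations (top 100 uM, 0.5% DMSO). Transcript level was measured by TaqMan qRT-PCR, normalized to ACTB, GAPDH and POLR2A, and fitted bidirectionally versus DMSO.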

Read-out in assay [11]: matrix metalloproteinase-10 (MMP10), MMP10 (gene 4319)
The experiment in a line: LTEA_HepaRG_MMP10: Life Technologies and Expression Analysis (LTEA) Assay for matrix metalloproteinase-10 (MMP10) using HepaRG (AID 2283517). In outline:
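HepaRG, collagen I, ~100,000 cells/well; serum-free induction medium; 48 h exposure, duplicate, 8-pt half-log to 100 uM, 0.5% DMSO. Readout: TaqMan qRT-PCR, normalized to ACTB/GAPDH/POLR2A; bidirectional fit vs DMSO.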

Read-out in the next assay: MYC, MYC (gene 4609)
The experiment in a line: LTEA_HepaRG_MYC: Life Technologies and Expression Analysis (LTEA) Assay for MYC using HepaRG (AID 2283518). An outline of the steps: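 Differentiated human HepaRG cells, plated 48 h then switched to serum-free induction medium, were exposed in duplicate for 48 h to 8-point half-log series up to 100 uM in 0.5% DMSO. MYC mRNA measured by qRT-PCR, normalized to ACTB/GAPDH/POLR2A.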

Read-out in assay [12]: matrix metalloproteinase-3 (MMP3), MMP3 (gene 4314)
Put plainly: LTEA_HepaRG_MMP3: Life Technologies and Expression Analysis (LTEA) Assay for matrix metalloproteinase-3 (MMP3) using HepaRG (AID 2283519). In outline:
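Differentiated human HepaRG cells, plated 48 h on collagen I, were exposed in duplicate for 48 h in serum-free induction medium to eight half-log concentrations up to 100 uM in 0.5% DMSO. MMP3 mRNA was quantified by TaqMan qRT-PCR, normalised to ACTB, GAPDH and POLR2A.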

Read-out in assay [13]: Paternally Expressed 10 (PEG10), PEG10 (gene 23089)
The experiment in a line: LTEA_HepaRG_PEG10: Life Technologies and Expression Analysis (LTEA) Assay for Paternally Expressed 10 (PEG10) using HepaRG (AID 2283520). In outline:
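Differentiated HepaRG cells, plated 48 h then switched to serum-free induction medium, were exposed in duplicate for 48 h to eight half-log concentrations topping at 100 uM in 0.5% DMSO. PEG10 mRNA was quantified by TaqMan qRT-PCR, normalised to ACTB, GAPDH and POLR2A.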

Read-out in assay [14]: Nuclear factor NF-kappa-B p105 subunit (Homo sapiens) (UniProt P19838)
Put plainly: LTEA_HepaRG_NFKB1: Life Technologies and Expression Analysis (LTEA) Assay for Nuclear Factor Kappa B Subunit 1 (NFKB1) using HepaRG (AID 2283521).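 Further: TaqMan qRT-PCR transcript normalised to ACTB GAPDH and POLR2A housekeeping genes.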 In outline:
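NFKB1 transcript was measured by TaqMan qRT-PCR on Fluidigm arrays, normalised to three housekeeping genes and fitted in both directions against 0.5% DMSO. HepaRG cells were dosed in duplicate for 48 h in serum-free induction medium, eight half-log steps from 100 uM.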

Read-out in assay [15]: Protein phosphatase 2A (PPP2R4), PTPA (gene 5524)
The experiment in a line: LTEA_HepaRG_PPP2R4: Life Technologies and Expression Analysis (LTEA) Assay for Protein phosphatase 2A (PPP2R4) using HepaRG (AID 2283522). An outline of the steps:
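Differentiated HepaRG cells in serum-free induction medium were exposed in duplicate for 48 h to eight concentrations, top 100 uM with half-log dilutions, in 0.5% DMSO. PPP2R4 mRNA was quantified by TaqMan qRT-PCR, normalized to ACTB, GAPDH and POLR2A.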

Read-out in assay [16]: Phosphatase and tensin (PTEN), PTEN (gene 5728)
The experiment in a line: LTEA_HepaRG_PTEN: Life Technologies and Expression Analysis (LTEA) Assay for Phosphatase and tensin (PTEN) using HepaRG (AID 2283523). In outline:
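Differentiated human HepaRG cells, plated 48 h then switched to serum-free induction medium, were exposed in duplicate for 48 h to eight half-log concentrations up to 100 uM in 0.5% DMSO. PTEN mRNA measured by TaqMan qRT-PCR, normalized to ACTB/GAPDH/POLR2A, bidirectional fit versus DMSO.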

Read-out in assay [17]: solute carrier (SLC22A1), SLC22A1 (gene 6580)
The experiment in a line: LTEA_HepaRG_SLC22A1: Life Technologies and Expression Analysis (LTEA) Assay for solute carrier (SLC22A1) using HepaRG (AID 2283524). An outline of the steps: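 Human HepaRG cells were plated 48 h, switched to serum-free induction medium, then exposed in duplicate for 48 h to 8-point half-log series from 100 uM in 0.5% DMSO. SLC22A1 mRNA measured by qRT-PCR, normalized to ACTB/GAPDH/POLR2A, fitted bidirectionally versus DMSO.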

Read-out in assay [18]: Pyruvate Dehydrogenase Kinase 4 (PDK4), PDK4 (gene 5166)
The experiment in a line: LTEA_HepaRG_PDK4: Life Technologies and Expression Analysis (LTEA) Assay for Pyruvate Dehydrogenase Kinase 4 (PDK4) using HepaRG (AID 2283525). In outline: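 Differentiated human HepaRG cells, pre-cultured 48 h, were exposed in duplicate for 48 h in serum-free induction medium to eight half-log concentrations up to 100 uM in 0.5% DMSO. PDK4 mRNA was quantified by qRT-PCR, normalized to ACTB, GAPDH and POLR2A, bidirectional fitting versus DMSO.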

Read-out in assay [19]: Potassium channel subfamily K member 1 (KCNK1), KCNK1 (gene 3775)
The experiment in a line: LTEA_HepaRG_KCNK1: Life Technologies and Expression Analysis (LTEA) Assay for Potassium channel subfamily K member 1 (KCNK1) using HepaRG (AID 2283511). In outline: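 Differentiated human HepaRG cells in serum-free induction medium were exposed in duplicate for 48 h to 8 half-log concentrations up to 100 uM in 0.5% DMSO. KCNK1 mRNA was measured by TaqMan qRT-PCR, normalized to ACTB, GAPDH and POLR2A, and fitted bidirectionally versus DMSO.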

Structures are written as SMILES. The source made the active and inactive calls. How the source made its calls: active means hit-call score of the fitted dose curve at least 0.9, where 1 is the maximum; inactive means score below 0.9.

Chain of Nuclear factor NF-kappa-B p105 subunit (Homo sapiens) (P19838 whole entry, looked up): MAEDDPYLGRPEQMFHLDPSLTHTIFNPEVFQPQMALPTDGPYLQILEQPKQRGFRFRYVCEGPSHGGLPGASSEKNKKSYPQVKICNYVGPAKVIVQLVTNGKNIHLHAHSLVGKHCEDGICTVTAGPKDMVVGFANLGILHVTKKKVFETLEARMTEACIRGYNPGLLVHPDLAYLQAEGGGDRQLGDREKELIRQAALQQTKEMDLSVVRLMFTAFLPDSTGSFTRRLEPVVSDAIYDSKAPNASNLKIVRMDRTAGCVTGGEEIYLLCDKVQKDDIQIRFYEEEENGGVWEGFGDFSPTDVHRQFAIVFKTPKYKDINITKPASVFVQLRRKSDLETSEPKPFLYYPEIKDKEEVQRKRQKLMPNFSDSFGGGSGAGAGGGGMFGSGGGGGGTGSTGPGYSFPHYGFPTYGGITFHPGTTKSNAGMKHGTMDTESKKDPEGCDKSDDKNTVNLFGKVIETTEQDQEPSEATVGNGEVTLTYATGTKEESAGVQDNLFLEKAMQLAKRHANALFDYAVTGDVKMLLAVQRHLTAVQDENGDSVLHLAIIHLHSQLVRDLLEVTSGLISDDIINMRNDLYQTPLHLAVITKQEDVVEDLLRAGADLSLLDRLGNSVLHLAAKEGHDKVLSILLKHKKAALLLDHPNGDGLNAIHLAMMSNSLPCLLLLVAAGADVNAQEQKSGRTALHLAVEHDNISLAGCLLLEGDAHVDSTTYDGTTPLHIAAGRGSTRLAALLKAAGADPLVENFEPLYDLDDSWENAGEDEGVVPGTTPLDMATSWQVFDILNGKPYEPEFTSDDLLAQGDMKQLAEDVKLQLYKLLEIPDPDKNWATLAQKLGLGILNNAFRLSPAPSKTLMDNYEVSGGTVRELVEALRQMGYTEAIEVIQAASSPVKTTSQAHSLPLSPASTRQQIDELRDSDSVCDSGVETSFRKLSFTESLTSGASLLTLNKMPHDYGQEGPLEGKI

Consider `OC[C@@H](O)[C@@H](O)[C@H](O)[C@H](O)CO`, for which the outcome in [1], in [2], in assay [3], in assay [4], in assay [5] and in assay [6] was inactive. For the same molecule, the outcome in [7] was “inactive”; in [8] it was “inactive”; in assay [9], “inactive”; in assay [10] it was “inactive”; in [11], “inactive”; with MYC, MYC (gene 4609), “inactive”. Further, the result in assay [12], in assay [13], in assay [14], in [15], in [16] and in [17] was inactive. Further, the outcome in assay [18] was inactive.

For `Cc1nc(C)nc(N2C[C@@H](C)N(c3ccnc([C@@H](C)O)n3)[C@@H](C)C2)n1`, the call in assay [1], in [2], in assay [3], in assay [4], in assay [5] and in assay [19] was inactive. Also, the outcome in assay [6] is “inactive”; in assay [7], “inactive”; in assay [9], “inactive”; in assay [10] it was “inactive”; in [11], “inactive”; with MYC, MYC (gene 4609), “inactive”. For the same molecule, the molecule was classed as inactive in [13], in assay [14], in [15], in assay [16] and in assay [18]. Moreover, the AC50 in [12] was 25 µM (active).

On to `Nc1ccccc1N`, for which the half-maximal activity concentration (AC50) in assay [1] was 66.8 µM (active); in assay [3], 13.4 µM (active); in [5], 72.3 µM (active); in assay [6], 3.62 µM (active); in assay [8], 62.7 µM (active); in [9], 50 µM (active). Besides, the AC50 is 71.4 µM (active) in [10]; 7.08 µM (active) with MYC, MYC (gene 4609); 64.8 µM (active) in assay [13]; 77.5 µM (active) in [15]; 67.4 µM (active) in assay [16]; 62.4 µM (active) in assay [17]. Also, the AC50 in assay [18] is 81.8 µM (active). The molecule was classed as inactive in assay [2], in [4], in assay [7], in assay [11] and in assay [14].

The AC50 is the midpoint of the concentration-response curve, whichever way the signal moves.
